According to PubChem BioAssay (NCI):
This is part of a sample that, as a whole, favours compounds with a hit. Of some 79,000 tested, about 15% had one in any assay. Rule as the data show it: active = growth inhibition above about 70%; inactive = the rest. Where a SMILES comes first, the peptide text is derived from it. [ ]: non-standard residue; d: D form. The star is where a group is joined. Cbz = O=C(OCc1ccccc1)*; Dha = C=C(N)C(=O)O

Experiments:
[1] = NCI Yeast Anticancer Drug Screen. Data for the rad50 strain (AID 155);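 also: 0% = growth of vehicle-only cultures of the same strain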; details: S. cerevisiae rad50 strain growth inhibition; at 50.0 µM; stronger effect = higher value
In short: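 DNA repair mutant yeast, compound exposure, growth read-out; inhibition is taken relative to vehicle.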

[2] = NCI Yeast Anticancer Drug Screen. Data for the mec2-1 strain (AID 157); details: S. cerevisiae mec2-1 strain, at 50.0 µM, stronger effect = higher value
In short: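 Vehicle-treated cultures served as reference for growth inhibition of compound-exposed mec2-1 yeast.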

[3] = NCI Yeast Anticancer Drug Screen. Data for the sgs1 mgt1 strain (AID 161);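 also: 0% = growth of cultures given vehicle only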; details: S. cerevisiae sgs1 mgt1 strain, at 50.0 µM, stronger effect = higher value
In short: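 Test agents were incubated with a DNA-repair-mutant yeast strain. Growth was then read and compared against vehicle-treated controls.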

[4] = NCI Yeast Anticancer Drug Screen. Data for the cln2 rad14 strain (AID 165);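 also: 0% = growth equal to vehicle treated cultures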; details: S. cerevisiae cln2 rad14 strain, at 50.0 µM, stronger effect = higher value
In short: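 Each compound was tested on cln2 rad14 yeast. Inhibition of growth was calculated against vehicle-exposed controls.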

[5] = NCI Yeast Anticancer Drug Screen. Data for the bub3 strain (AID 167); details: S. cerevisiae bub3 mutant strain, at 50.0 µM, stronger effect = higher value
In short: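 In this screen, a yeast mutant lacking normal mitotic checkpoint function is challenged with compound. Relative growth versus vehicle gives the inhibition value.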

[6] = NCI Yeast Anticancer Drug Screen. Data for the mlh1 rad18 strain (AID 175); details: S. cerevisiae mlh1 rad18 strain growth inhibition; at 50.0 µM; stronger effect = higher value
In short: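 Vehicle-treated cultures served as the reference for growth inhibition in a yeast strain carrying DNA damage repair alterations exposed to each compound.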

Measured: growth inhibition

CC(=O)C[n+]1ccccc1Oc1ccccc1
inactive: [1] 5.9% | [2] 4.15% | [3] 4.25% | [4] 11.2% | [5] 12.8% | [6] 3.75%

CC1CC(C)OC(C)(Cc2ccccc2)O1 (stereo not given)
inactive: [1] 23.8% | [2] 20.4% | [3] 25.6% | [4] -19.9% | [5] -2.15% | [6] -13.9%

Cc1c(-c2ccccc2)[nH]c2ccc(Cl)cc2c1=O
inactive: [1] -7.5% | [2] -30.9% | [3] 28.9% | [4] 2.8% | [5] -5.1% | [6] 6.25%

Cn1cnc([N+](=O)[O-])c1Sc1ccccc1C(=O)O
inactive: [1] -2.7% | [2] -0.15% | [3] -23.1% | [4] 23.6% | [5] -0.35% | [6] -12.1%

N#C/C(=C\c1ccco1)c1ccc([N+](=O)[O-])cc1
inactive: [1] 16.2% | [2] 15.1% | [3] 25.6% | [4] -0.25% | [5] 42.3% | [6] 14.3%

CCOC(=O)NC(=O)c1cn(CCN2CCN(C(=O)NCCCCCCNC(=O)N3CCN(CCn4cc(C(=O)NC(=O)OCC)c(=O)[nH]c4=O)CC3)CC2)c(=O)[nH]c1=O
inactive: [1] -12.3% | [2] 14.7% | [3] -8.95% | [4] -18.6% | [5] -0.75% | [6] -11.6%

CC1CCC2(CC1)N=C1CCC(C)CC1C1(CCC(C)CC1)N2 (stereo not given)
inactive: [1] -22.4% | [2] 0.25% | [3] -32.9% | [4] -23.1% | [5] -13.2% | [6] -11.1%

O=C(/C=C(\C(=O)c1ccccc1)c1ccccc1)c1ccc(-c2ccccc2)cc1
inactive: [1] 8.2% | [2] -2.35% | [3] -3.15% | [4] -6.9% | [5] -3.45% | [6] -16.9%

COC(=O)/C=C/C1C2C3(CCC(C)C12C)OCCS3 (stereo not given)
inactive: [1] -23.4% | [2] -14.2% | [3] -4.45% | [4] -5.3% | [5] -6.95% | [6] -30.1%

Cn1c(=O)c2c(nc3n(C)c(=O)c4ccccc4n23)n(C)c1=O
inactive: [1] 64.7% | [2] 32.8% | [3] -8.15% | [4] 7.3% | [5] 5.45% | [6] 45.6%

CC(O)COC(C)COC(C)c1ccccc1 (stereo not given)
inactive: [1] 1.6% | [2] 0.3% | [3] -4% | [4] -2.35% | [5] 2.2% | [6] 4.65%

CC(NS(=O)(=O)c1cccc(C(=O)O)c1)c1ccccc1 (stereo not given)
inactive: [1] 10.3% | [2] -14.5% | [3] 0.3% | [4] -38.4% | [5] 3.25% | [6] -0.05%

COc1cc([C@@H]2C3C(=O)c4ccccc4C3[C@@H](c3cc(OC)c(OC)c(OC)c3)C23Cc2ccccc2C3=O)cc(OC)c1OC (stereo not given in full)
inactive: [1] -6.5% | [2] -0.95% | [3] -11.2% | [4] 4.55% | [5] 23.4% | [6] 16%

O=[N+]([O-])c1nc(-[n+]2ccccc2)[n-]c1Br
inactive: [1] 4.65% | [2] -1.05% | [3] -1.9% | [4] -49.9% | [5] 4.1% | [6] 8.8%

CNc1ccc(Br)cc1[N+](=O)[O-]
inactive: [1] -22.2% | [2] -22.7% | [3] -12.9% | [4] -0.2% | [5] -26.7% | [6] -15.4%

CC1=C(O[Si](C(C)C)(C(C)C)C(C)C)C2CC1[C@@H]1C(=O)N(c3ccccc3)C(=O)[C@H]21 (stereo not given in full)
inactive: [1] -1.45% | [2] -10.8% | [3] -7.15% | [4] 5.5% | [5] -15.6% | [6] -15.1%

C=C(NC(=O)C(C)NC(=O)OCc1ccccc1)C(=O)N1CCCC1C(=O)NC(C)C(=O)NC (stereo not given) (Cbz-A[Dha]PA-NHMe; configuration not given here)
inactive: [1] 3% | [2] -3.95% | [3] -5.05% | [4] 3.4% | [5] -4.35% | [6] -2.4%

C/C(N=NC(=S)N(C)C)=C1\C=CC=CN1O
inactive: [1] -0.25% | [2] 11.8% | [3] 8.1% | [4] 55.6% | [5] 23.1% | [6] 38.9%

O=C(O)c1cc(CC2Cc3cc4c(cc3C2=O)CCC4)cc2c1CCC2 (stereo not given)
inactive: [1] -27.4% | [2] -30.1% | [3] -21.6% | [4] 6.05% | [5] -18.8% | [6] -21.8%

CC(=O)Nc1ccccc1/C=C\c1ccccn1
inactive: [1] -21.6% | [2] -9.85% | [3] -15.5% | [4] 1.25% | [5] -5.1% | [6] -11.7%
